# Screening results deposited in PubChem BioAssay by The Scripps Research Institute Molecular Screening Center.
# TEAD-YAP block: TEAD-YAP interaction inhibition, primary screen, TEAD-YAP interaction inhibitor project, luminescence, HEK-TIYL cells; TEAD-Gal4/YAP UAS-luciferase luminescence; inhibition, % at 9.12 µM; 1.4% of 640,000 active; AID 1259422, 2018; in the data active = inhibition above about 32%;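 also: 0% = median of test compound wells and 100% = reference inhibitor wells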
# GPR151 ag: activators of human GPR151, primary screen, cell-based, PathHunter beta-arrestin, luminescence; G-protein coupled receptor 151 (Homo sapiens), Q8TDV0; PathHunter beta-arrestin GPR151 cells; activation, % at 11.2 µM; 1% of 650,000 active; AID 1508602, 2020; in the data active = activation above about 4.9%;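 also: 0% = median of compound wells and 100% = cells with positive control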
# MITF primary: MITF inhibitors, primary screen, biochemical, AlphaScreen, human. Microphthalmia-associated transcription factor (Homo sapiens), O75030. AlphaScreen MITF homodimerization, bead proximity signal. AID 1259374, 2018. 0.91% of 650,000 active. inhibition, % at 2.6 µM; in the data active = inhibition above about 50%;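 also: 0% = vehicle wells with protein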
# Target sequence (O75030 whole entry, looked up): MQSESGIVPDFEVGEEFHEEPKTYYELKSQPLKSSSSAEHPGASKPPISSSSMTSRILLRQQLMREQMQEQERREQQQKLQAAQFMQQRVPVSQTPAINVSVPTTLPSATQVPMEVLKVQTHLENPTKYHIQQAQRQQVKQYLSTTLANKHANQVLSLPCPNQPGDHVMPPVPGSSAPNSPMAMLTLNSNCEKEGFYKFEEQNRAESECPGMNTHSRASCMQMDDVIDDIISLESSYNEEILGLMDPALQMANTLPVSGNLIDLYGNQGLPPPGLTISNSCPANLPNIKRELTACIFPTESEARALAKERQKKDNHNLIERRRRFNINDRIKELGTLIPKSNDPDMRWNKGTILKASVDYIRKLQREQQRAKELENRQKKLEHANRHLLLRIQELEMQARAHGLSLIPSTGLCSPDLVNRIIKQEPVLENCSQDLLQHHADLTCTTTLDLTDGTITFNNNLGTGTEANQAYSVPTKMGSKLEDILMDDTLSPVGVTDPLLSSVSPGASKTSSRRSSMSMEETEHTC
# FBW7 activator: FBW7 E3 ligase activators, primary screen, biochemical, AlphaScreen, human; normalized activity (activation), % at 26.1 µM; AlphaScreen FBW7–phospho-cyclin E peptide binding, activator screen; AID 1259310, 2017; 0.13% of 650,000 active; F-box/WD repeat-containing protein 7 (Homo sapiens), Q969H0; in the data active = normalized activity above about 1.9%;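 also: purified mutant Fbw7 with reduced substrate affinity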
# MITF inh conf: MITF inhibitors, retest of hits, confirmation, biochemical, AlphaScreen, triplicate; AID 1259372, 2018; shares compounds with MITF primary; inhibition, % at 2.6 µM; AlphaScreen MITF homodimerization, biotin/His-MITF beads; 16% of 4,700 active;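 active = inhibition above a cutoff derived from the DMSO control wells, cut at about 28% in these data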;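 also: 0% = MITF dimer wells with DMSO only; inhibitors lower the bead chemiluminescence by keeping MITF from dimerizing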
# AS interf ctr: AlphaScreen optical interference compounds, counter-screen for MITF inhibitor project, biochemical, triplicate; inhibition, % at 2.6 µM; AID 1259376, 2018; LysRS AlphaScreen counterscreen, signal interference; 7.6% of 4,700 active; shares compounds with MITF primary;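 active = inhibition above a cutoff derived from the DMSO control wells, cut at about 30% in these data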
# Active calls of the source: *; x = not tested or not shown. In the library only some 3.4% were active in any assay of this set; here they are far more common.
SMILES,TEAD-YAP block,GPR151 ag,MITF primary,FBW7 activator,MITF inh conf,AS interf ctr
CC(C)c1ccc(NC(=O)c2ccc(F)c(S(=O)(=O)NC3CCCCCC3)c2)cc1,11,1,-3,0,x,x
COc1ccc(CN2CCC(C(=O)NCc3ccc(C)cc3)CC2)cc1,-1,2,77*,0,-7,-5
CCN1CCN(CCOc2ccccc2[N+](=O)[O-])CC1,10,-1,75*,0,15,16
Cc1ncn(-c2ccc(Nc3ncc4cccc(-c5ccccc5)c4n3)cc2)n1,9,1,6,-1,x,x
O=C(NCc1ccccc1)C(c1cccnc1)N(C(=O)c1cnccn1)c1ccc(F)cc1 (stereo unspecified),3,2,9,0,x,x
N#CCCN1CCN(S(=O)(=O)c2ccccc2Br)CC1,4,1,78*,0,-7,6
CCN1CCN(CCCOc2ccccc2[N+](=O)[O-])CC1,2,0,74*,0,9,12
O=C(NCc1ccco1)C1CCN(Cc2cccc(Cl)c2Cl)CC1,6,0,51*,0,-1,-2
Cc1ccc(/C=N/NC(=O)CCN2CCN(C)CC2)cc1,1,0,54*,0,7,0
CCOc1ccc(CN2CCN(Cc3ccccc3[N+](=O)[O-])CC2)cc1,10,2,56*,0,4,4
CCOCCOC(=O)C1=C(C)NC(=O)NC1c1ccc(N(C)C)cc1 (stereo unspecified),0,1,13,0,x,x
COCCn1nnnc1C(c1ccc(F)cc1)N1CCC(C)CC1 (stereo unspecified),20,-2,6,0,x,x
Cc1c(Cl)cccc1NC(=O)C1CCN(C(=O)Cc2ccccc2)CC1,4,0,-1,0,x,x
c1ccc(-c2ccccc2OCCN2CCNCC2)cc1,-5,0,66*,0,21,10
COc1ccc(N2CCN(c3cc(N4CCNCC4)ccc3[N+](=O)[O-])CC2)cc1,-8,1,2,0,x,x
COCC1CCN(C(=O)CC2C(=O)NCCN2Cc2ccccc2C)CC1 (stereo unspecified),10,0,16,0,x,x
CCOc1cc(CN2CCN(Cc3ccc([N+](=O)[O-])cc3)CC2)ccc1OC,6,-1,68*,0,-3,2
O=C(Nc1cccnc1)c1ccc2nc(N3C(=O)c4ccccc4C3=O)sc2c1,-10,-1,4,0,x,x
COc1ccc(CN2CCN(C(=O)c3ccco3)CC2)cc1Br,-3,-1,53*,0,3,13
CC(=O)Nc1ccc(S(=O)(=O)C(C#N)c2nc3ccccc3nc2NC2CCCC2)cc1 (stereo unspecified),4,-1,-5,0,x,x
CCCCSC1=C(C#N)C(c2cccc([N+](=O)[O-])c2)C(C(C)=O)=C(C)N1 (stereo unspecified),-6,1,63*,0,-9,3
O=[N+]([O-])c1ccc(C2NN=C(Cc3ccccc3)S2)cc1 (stereo unspecified),-43,-1,-7,0,x,x
COc1ccc(CN2CCN(Cc3c[nH]c4ccccc34)CC2)cc1,1,-2,64*,0,-15,6
COc1ccccc1CN1CCN(Cc2ccc(OC)c(OC)c2)CC1,-1,0,62*,0,7,13
CC(C(=O)N1c2ccccc2CC1C)N1CCN(S(=O)(=O)c2ccccc2F)CC1 (stereo unspecified),17,0,75*,0,5,13
SMILES,TEAD-YAP block,GPR151 ag,MITF primary,FBW7 activator,MITF inh conf,AS interf ctr
COc1ccc(CN2CCCC(C(=O)NN)C2)cc1 (stereo unspecified),0,-1,36,0,x,x
CC1Cc2ccccc2N1C(=O)CN1CCCN(CC(=O)N2c3ccccc3CC2C)CC1 (stereo unspecified),8,0,62*,0,5,7
COc1ccc(-n2c(SCC(=O)/C(C#N)=C(\C)N)nc3ccccc32)cc1,-7,2,70*,0,4,7
CN(C)CCNC(=S)N1CCN(S(=O)(=O)c2ccccc2[N+](=O)[O-])CC1,7,4,73*,0,-2,9
O=C(Nc1ccc(F)c([N+](=O)[O-])c1)c1cccc2ccccc12,-3,0,10,0,x,x
CCOC(=O)c1sc(N2C(=O)C(=O)/C(=C(/O)c3ccc(OCC)c(C)c3)C2c2ccc(C(C)(C)C)cc2)nc1C (stereo unspecified),-15,0,1,0,x,x
O=[N+]([O-])c1cc(S(=O)(=O)N2CCOCC2)ccc1Sc1nc2ccccc2s1,0,2,12,0,x,x
CC(/C=N/NC(=O)CN1CCN(C)CC1)=C\c1ccccc1,9,0,73*,1,3,-5
O=C(/C=C\Nc1cccc(F)c1)c1cccs1,-4,-2,8,0,x,x
Cc1cccc(CNCc2cc(NC(=O)c3ccccn3)cc(C(=O)N(C)C)c2)c1,8,4,69*,0,-7,-1
OC(COc1ccccc1)CN1C2=NCCN2c2ccccc21 (stereo unspecified),-2,0,-8,0,x,x
O=C(NCCc1nnc2n1CCN(CC1CC=CCC1)CC2)c1cccnc1 (stereo unspecified),-2,1,3,0,x,x
CN1CCC(N(C)Cc2ccc(F)c(Br)c2)CC1,-12,-1,54*,1,18,17
Cc1cnc(Nc2nc3ccccc3n2C)nc1Nc1ccccc1,-17,-1,73*,0,-6,14
O=c1[nH]c(-c2cccc(Cl)c2)nc2sc3c(c12)CCCC3,4,0,-5,0,x,x
O=c1c2c3c(sc2ncn1Cc1cccc(Br)c1)CCC3,-9,1,6,0,x,x
O=[N+]([O-])c1ccccc1S(=O)(=O)N1CCN(Cc2ccccn2)CC1,7,-1,58*,0,13,14
O=C(CSc1nc2ccsc2c(=O)n1-c1ccccc1)Nc1ccccc1Cl,7,1,2,0,x,x
CCN(CC)CCNc1ncnc2ccc(Br)cc12,-3,0,8,0,x,x
Cc1ccccc1-n1nc2c(c1NC(=O)c1ccc(C(=O)c3ccccc3)cc1)CSC2,-6,1,11,0,x,x
COC(=O)CSc1nc2ccc(N)cc2s1,6,1,63*,0,-5,14
CCCN1CCCc2cc(CCNS(C)(=O)=O)ccc21,-1,-1,51*,0,-9,-1
COc1cc(C(=O)/C=C/Nc2ccc(O)cc2C)cc(OC)c1OC,24,0,3,0,x,x
Clc1ccc(C2CC(c3ccccc3)n3nnnc3N2)cc1 (stereo unspecified),3,3,13,0,x,x
O=C(NC1CC1)c1ccc2c(c1)NC(=O)C(CS(=O)(=O)Cc1c(F)cccc1Cl)N2 (stereo unspecified),14,-1,-16,0,x,x
